In all, about 220,000 compounds went through this assay and about 2,000 (0.91%) were called active. Inconclusive results (about 2%) are left out. A selection follows. Measured potencies and affinities stand elsewhere. A number with no mark means an inactive call. Rule as the data show it: inconclusive = inhibition above about 80% without an active follow-up result; inactive = below that; test concentration not stated here.
Assay: M. tuberculosis H37Rv growth inhibitors, H37Rv strain (AID 1626);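 also: bacteria incubated seven days before Alamar blue readout; 0% = bacteria only wells and 100% = bacteria with antibiotic wells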
Details: active compounds read high, concentration not given here

| Structure (SMILES) | inhibition [%] |
| --- | --- |
| O=C(c1ccccc1)c1cccs1 | 0.41 |
| Nc1ccc(C(=O)c2cccs2)cn1 | -5.69 |
| COc1ccc(-c2csc(NC(CO)c3nc4ccccc4n3CCCO)n2)cc1 (stereo not given) | 1.28 |
| Cc1cc(-c2csc(NC(=O)c3cc4ccccc4o3)n2)c(C)n1C | -8.86 |
| O=C(Nc1ccccn1)c1cc2ccccc2o1 | 9.27 |
| Cc1ccc(-c2csc(NC(=O)c3ccc(C)o3)n2)cc1 | 10.4 |
| Cc1ccc(C(=O)Nc2nc(-c3cccnc3)cs2)o1 | 7.51 |
| CCCCn1nnnc1SCC(=O)N1CCOCC1 | -13.6 |
| Cc1[nH]nc2c1C(c1cccs1)C(C#N)=C(N)O2 (stereo not given) | 8.65 |
| CC(O)[C@H]1CNC(=O)C(=O)N1CCC12CC3CC(CC(C3)C1)C2 (stereo not given in full) | -0.53 |
| COc1ccc(OC)c(S(=O)(=O)Nc2ccc3oc4c(c3c2)C(=O)CCC4)c1 | -4.7 |
| CC(=O)Oc1ccc2oc(C)c(C(=O)N3CCOCC3)c2c1 | -12.9 |
| COc1ccc(-n2c(O)c(C(C)=NCc3ccc4c(c3)OCO4)c(=O)[nH]c2=O)cc1 | 0.11 |
| CC(C)N(C(=O)CC1ON(C)C(=O)N1c1ccc(Cl)cc1)C(C)C (stereo not given) | -4.4 |
| CCOC(=O)C1=C(c2ccccc2)N=c2s/c(=C\c3cc(OC)c(OC)c(OC)c3)c(=O)n2C1c1cccs1 (stereo not given) | -2.92 |
| CCOC(=O)C1=C(C)N=c2s/c(=C/c3ccccc3)c(=O)n2C1c1ccc(OC)c(OC)c1 (stereo not given) | 1 |
| S=C(NCCc1ccccc1)Nc1ccccc1N1CCOCC1 | 0.99 |
| COc1ccc([N+](=O)[O-])cc1NC(=O)C(C)OC(=O)c1cccnc1Cl (stereo not given) | -2.19 |
| CC1=C(C(=O)Nc2ccccn2)C(c2ccc(Cl)cc2)NC(=S)N1 (stereo not given) | -5.44 |
| CCOC(=O)c1cnc(Nc2nc3ccccc3o2)nc1CSc1ncccn1 | 0.18 |
| CCOC(=O)c1cnc(Nc2nc3ccccc3o2)nc1CSC(=S)N(CC)CC | -2.38 |
| O=C1c2cc(O)cc(O)c2C(=O)c2c1cc(O)c([C@@H](CO)CCO)c2O | -0.07 |
| Cc1cc(NC(=O)CCCC(=O)N(c2ccccc2)C(C(=O)NC2CCCCC2)c2cccs2)no1 (stereo not given) | -3.8 |
| Cc1ccc([N+](=O)[O-])cc1N(CC(=O)NC1CCCC1)S(C)(=O)=O | 1.23 |

| Structure (SMILES) | inhibition [%] |
| --- | --- |
| Cc1c(/C=N\NC(=O)C2COc3ccccc3O2)c2ccccc2n1C (stereo not given) | 10.6 |
| C#CCNC(=O)C1=C[C@@H](C2CC2)[C@H](CCCO)[C@@H](OCC)O1 | -9.56 |
| CCC(=O)Nc1nnc(-c2ccc(Cl)s2)o1 | 13.6 |
| O=C(Nc1nnc(-c2ccco2)o1)C1CCCCC1 | 3.01 |
| O=C(Nc1nnc(-c2ccncc2)o1)C1CCCCC1 | 0.18 |
| CC(=O)Nc1nnc(-c2ccc(Cl)s2)o1 | 2.92 |
| Cc1cc(C(=O)COc2ccc(Cl)cc2Br)c(C)n1C | -4.24 |
| CCN(CC)C(=O)C1CCCN(c2ccc([N+](=O)[O-])cc2/C=N/NC(=O)c2ccccc2)C1 (stereo not given) | 9.19 |
| Cc1ccc(CNC(=O)CCc2nc(-c3cccs3)no2)cc1 | 6.02 |
| CCN(CC)S(=O)(=O)c1ccc(NS(=O)(=O)CC23CCC(CC2=O)C3(C)C)cc1 (stereo not given) | -3.32 |
| C=CCNC(=O)c1ccc(-n2cccc2)cc1 | 8.71 |
| O=C(Nc1ccc(F)cc1)N1CCC(c2nc3c(nnn3Cc3cccc(Cl)c3)c(=O)[nH]2)CC1 | 64.2 |
| N#Cc1ccc(NC(=O)N2CCC(c3nc4c(nnn4Cc4cccc(Cl)c4)c(=O)[nH]3)CC2)cc1 | 69 |
| N/C(=N\OC(=O)CCc1ccccc1)c1ccccc1Cl | 14.4 |
| COc1cc(CNC(C)(C)CO)cc(Br)c1OCc1ccc(Cl)cc1Cl | 62.5 |
| COc1cc(CNC(C)(C)CO)cc(Br)c1OCc1ccc(Cl)cc1 | 9.24 |
| COC(=O)CCC(=O)OC1(C)C(=O)C2=CN(Cc3ccco3)C(c3ccc(OC)cc3)=CC2=C(Br)C1=O (stereo not given) | 1.66 |
| CCCc1cc(C(=O)Nc2nnc(C)s2)cs1 | 1.88 |
| O=C(COC(=O)c1ccccn1)Nc1nccs1 | -5.49 |
| CCC(=O)Nc1cccc(C(=O)Nc2nccs2)c1 | 2.64 |
| O=C(Nc1nccs1)c1cnccn1 | -1.5 |
| Cc1cnc(NC(=O)c2sc3ccccc3c2Cl)s1 | 3.19 |
| O=C(Nc1ccncc1)c1sc2ccccc2c1Cl | 2.92 |
| Cc1onc(-c2c(F)cccc2Cl)c1C(=O)Nc1nccs1 | 6.17 |

| Structure (SMILES) | inhibition [%] |
| --- | --- |
| COC(=O)c1nc(N)sc1-c1ccc(OC)cc1 | -1.47 |
| CCCS(=O)(=O)N1CCN(Cc2ccc([N+](=O)[O-])cc2)CC1 | 5.19 |
| COc1ccc(CNC(=O)COC(=O)c2ccc(Br)cc2)cc1 | 5.06 |
| CN(C)NC(=O)C(NC(=O)c1ccccc1)C12CC3CC(CC(C3)C1)C2 (stereo not given) | -4.07 |
| CCn1c(=O)c(C(=O)CN2CCCc3ccccc32)c(N)n(Cc2ccccc2)c1=O | -5.75 |
| COc1ccc(-c2nnc3n2C(C)(C)Cc2cc(OC)c(OC)cc2-3)cc1 | 3.77 |
| COC(=O)[C@@H](NC(=O)Nc1ccc(OC)cc1)C(C)C | 2.16 |
| COc1ccc(NS(=O)(=O)c2ccc(O)c(C(=O)OCC(=O)NC(C)C3CC4CCC3C4)c2)cc1 (stereo not given) | -0.76 |
| CCc1ccc(NC(=O)c2ccccc2Br)cc1 | 6.96 |
| CC(SC1CCCC1)C(=O)NC(C)(C#N)C(C)C (stereo not given) | -2.88 |
| CC(C)(C)NC(=O)C1CCC(CNc2c(N3CCCCC3)c(=O)c2=O)CC1 (stereo not given) | -2.67 |
| COc1ccc(NC(=O)CN2CCN(C3c4ccccc4-c4ccccc43)CC2)cc1 | 18.1 |
| CCOc1ccc(NC(=O)CN2CCN(CC(=O)Nc3ccc(F)c(F)c3)CC2)cc1 | 10.7 |
| COc1ccc(NC(=O)CN2CCN(C3c4ccccc4-c4ccccc43)CC2)c(OC)c1 | 28.6 |
| CCOc1ccc(NC(=O)CN2CCN(CC(=O)Nc3ccc(F)cc3)CC2)cc1 | 9.61 |
| COc1ccc(C(=O)N[C@H](C(=O)OCc2cc(=O)oc3cc(C)ccc23)C(C)C)cc1 | 9.93 |
| Cc1cccc(C)c1OCCCCn1cnc2ccccc2c1=O | -6.94 |
| CCOC(=O)N1CCN(C(=O)CCCn2c(=O)[nH]c3ccccc3c2=O)CC1 | 1.26 |
| COC(=O)C1=C(C)NC(C)=C(C(=O)OC)C1C1CC=CCC1 (stereo not given) | 5.42 |
| Cc1cccn2cc(-c3cccc(NC(=O)c4cccs4)c3)nc12 | 2.98 |
| COc1ccc(-c2cc(C(=O)OC3CCOC3=O)c3ccccc3n2)cc1OC (stereo not given) | -3.98 |
| CCOC(=O)N1CCN(C(=O)CSc2ccc(-c3ccccc3OC)nn2)CC1 | 3.28 |
| COC(=O)c1ccc(Cl)c(S(=O)(=O)N2CCCC2)c1 | 4.58 |
| C=C(C)C1Cc2c(C)nn(-c3cccc4ccccc34)c2C1 (stereo not given) | 13.7 |

| Structure (SMILES) | inhibition [%] |
| --- | --- |
| C=C(C)C1Cc2c(C)nn(-c3ccccc3)c2C1 (stereo not given) | 3.68 |
| COc1ccccc1CCc1nnc(CCC(=O)NC(C)Cc2cccnc2)o1 (stereo not given) | 4.51 |
| COc1ccccc1Nc1nnc(SCC(=O)N2CCCC2)s1 | -3.72 |
| O=C(CCC1CCCCC1)NNC(=O)NC12CC3CC(CC(C3)C1)C2 | -2.75 |
| OC(CNCc1ccco1)Cn1c2ccccc2c2ccccc21 (stereo not given) | 0.42 |
| OC(CNCC1CCCO1)Cn1c2ccc(Br)cc2c2cc(Br)ccc21 (stereo not given) | 43.1 |
| O=C(CCc1nnc(Cc2c[nH]c3ccccc23)o1)NC1CCCC1 | -6.46 |
| CN(C)S(=O)(=O)c1ccc(NC(=O)CSc2nnnn2C)cc1 | 2.23 |
| Cc1ccc(S(=O)(=O)NC(=O)Nc2cc(C(C)(C)C)on2)cc1 | -7.06 |
| Cc1ccc2cc(CCNC(=O)c3cccc([N+](=O)[O-])c3)c(=O)[nH]c2c1 | 2 |
| COc1ccc(CCNC(=O)C2=COCCO2)cc1 | 0.72 |
| CCc1nnc(NC(=O)c2ccc3ncsc3c2)s1 | -18.6 |
| COc1ccc2nc(NC(=O)c3ccc4ncsc4c3)sc2c1 | 8.2 |
| O=C(COc1ccc(Cl)cc1Cl)Nc1nnc(C2=COCCO2)o1 | 1.29 |
| COc1ccc(C)c2sc(NC(=O)C3=COCCO3)nc12 | 5.95 |
| COc1ccc(OC)c2sc(NC(=O)C3=COCCO3)nc12 | 6.97 |
| COc1ccc(-c2csc(NC(=O)COC(=O)C3=COCCO3)n2)cc1 | 4.53 |
| Cc1ccnc2nc(C(=O)Nc3nnc(-c4ccc(Cl)cc4)o3)nn12 | -1.12 |
| COc1ccc(CC2(CO)CCN(Cc3cnn(-c4ccc(F)cc4)c3)CC2)cc1 | -9.12 |
| NC(=O)c1ccccc1NS(=O)(=O)c1ccc2c(c1)OCCO2 | -3.34 |
| CN1CCN(c2ccc(Cl)cc2NC(=O)c2ccc(S(=O)(=O)N(C)C)cc2)CC1 | -2.17 |
| COc1ccc(C(=O)NC(=S)Nc2cccc(NC(=O)c3ccco3)c2)cc1[N+](=O)[O-] | 6.53 |
| CCCN1C(=O)c2ccccc2NC1c1ccc(OC)c(CSc2ccccn2)c1 (stereo not given) | -2.45 |

Source: PubChem BioAssay AID1626 (SRMLSC, 2009)
